This note sets out measurements from PubChem BioAssay AID2314 (National Center for Advancing Translational Sciences (NCATS), 2010).

Screen size: about 300,000 compounds; about 37,000 (12%) were called active. Shown is part of a subset that was picked to be rich in actives. Unmarked numbers belong to inactive results. Cut-off read from the data, not from the text of the source: active = max response mostly above about 13% (no sharp cut-off); inactive = mostly below about 14%.

This assay is described as follows: Cycloheximide Counterscreen for Small Molecule Inhibitors of Shiga Toxin. Note: read at 38.3 µM for the half of the compounds with a filed dose; 0% is about no effect. The conditions noted are these: cell reporter, cycloheximide protein synthesis inhibition counterscreen; stronger effect = higher value.
In the case of `O=C(CCC1CCCN(C(=O)Cc2ccc(F)cc2)C1)N1CCN(c2ccccn2)CC1` (stereo unspecified), the max response was -1.12%.
For `Cc1cccc([C@H]2[C@@H]3C=CC[C@@H](C)[C@@H]3C(=O)N2Cc2ccccc2)c1` the value was -6.21%; for `Cc1ccccc1NCC(=O)N/N=C\c1ccc([N+](=O)[O-])s1`, 25.2%.
For `C/C=C(/C)C(=O)O[C@@H]1c2cc3c(c4c2[C@@]2(CO4)C(=O)C(OC)=C(OC)C=C2C[C@@H](C)[C@H]1C)OCO3` the value was -1.03%.
The value for `O=C(c1cncc(Br)c1)N1CCN(c2ccc([N+](=O)[O-])cc2)CC1` was -2.1%; that for `CC(=O)c1ccc(NC(=O)c2ccc(-n3cncn3)c([N+](=O)[O-])c2)cc1` was 5.03%.
For the compound `CCOC(=O)c1cccc(NC(=O)C2CCN(c3ncnc4c3nc3n4CCCCC3)CC2)c1`, the max response is -6.95%.
For `O=C(CSc1nc(O)c(Cc2ccccc2)c(=O)[nH]1)Nc1nc2c(s1)CCCC2` the value was 28% (active).
For `Cc1ccc(C)c(OCCC(=O)OCC(=O)N2CCN(c3ccccc3)CC2)c1` the value was -1.98%; for `CC1(C)C=C2[C@H]3CC[C@@H]4[C@@]5(C)CCC(=O)C(C)(C)[C@@H]5CC[C@@]4(C)[C@]3(C)CC[C@@]2(C(=O)O)CC1`, 4.36%; for `O=C(/C=C/c1cccc(C(F)(F)F)c1)N1CCN(c2ccccn2)CC1`, 2.61%.
For the compound `COc1ccc(-c2ccc(OC)c(C3C4C=CCC(C)C4C(=O)N3Cc3ccccc3)c2)cc1C` (stereo unspecified), the max response was 28.8%.
For `Nc1nc(SCc2cccc(Br)c2)n[nH]1` the value was 0.308%; for `Nc1nonc1-n1nnc(C(=O)N/N=C/c2cc(Br)ccc2O)c1CSC1=NCCS1`, -2.34%.
The value for `COc1ccc(N2CCN(C(=O)c3ccc4c(Cl)c5c(nc4c3)CCCC5)CC2)cc1` was -3.2%; that for `N#C/C(=C(/O)COc1cccc2ccccc12)c1nc2ccccc2[nH]1` was 2.08%; that for `CS(=O)(=O)c1ccc(-c2nnn(CC(=O)Nc3ccc4c(c3)OCCO4)n2)cc1` was 15.4% (active).
As to `O=C(CN1CCN(Cc2ccccc2)CC1)Nc1ccc(F)c(F)c1`, the max response is 2.05%.
The value for `CCc1nc(N2CCN(C(C)=O)CC2)c2c3c(sc2n1)CCCC3` was 1.8%; that for `Cc1ccc(S(=O)(=O)N/N=C(\c2ccccc2)C2CC2)cc1` was -0.529%; that for `CCOc1ccc(/C=N/NC(=O)CSc2ccccn2)cc1O` was 1.88%.
For the compound `CCN1CCN(CCNC(=O)c2ccc(/C=C3/Sc4ccccc4N(Cc4cccc(C)c4)C3=O)cc2)CC1`, the max response is -11.9%.
For `COc1cccc(C(=O)NNC(=O)c2ccccc2Br)c1` the value was -3.22%.
For `Cn1c(CC(=O)Nc2ccccc2)nnc1SCC(=O)c1ccccc1` the value was 3.65%; for `COC(=O)c1ccc(N2CCOCC2)c(NC(=O)c2ccc3c(c2)OCCO3)c1`, 0.234%; for `C=CCN(c1ccc(C(=O)Nc2cc(C)cc(C)c2)cc1)S(C)(=O)=O`, 12.7% (active).
The value for `N#Cc1c(-c2ccccc2)nc(SCc2cccc(C(F)(F)F)c2)[nH]c1=O` was 4.14%; that for `O=C(c1ccc(Cl)c(S(=O)(=O)N2CCCCC2)c1)N1CCCCCC1` was -2.78%.
Take `COc1ccc(C(=O)COC(=O)c2nn(C)c(=O)c3ccccc23)c(OC)c1`: the max response was 4.36%.
For `O=C1Cc2ccccc2Sc2ccc(Cl)cc21` the value was 7.71%; for `CC1=Nn2c(nnc2-c2ccccc2)SC1`, 1.95%; for `COC(=O)CSc1nc(C2CC2)nc2ccccc12`, -1.2%.
Take `O=C(COC(=O)Cn1cnc2ccccc2c1=O)NCC12CC3CC(CC(C3)C1)C2`: the max response is -1.91%.
For `CCN(CCNC(=O)C1=C(C)C(=O)OC12CCC(C)CC2)c1ccccc1` (stereo unspecified) the value was 3.3%; for `O=C(Oc1cccc(O)c1)C1CCCCC1`, 1.32%; for `O=C(NC1CCCCCCC1)c1cccs1`, 34% (active).
For `CC(NC(=O)CSc1nc2c(cc1C#N)CN(C)CC2)c1ccccc1` (stereo unspecified) the value was -4.77%; for `CC1C(=O)Nc2ccccc2N1C(=O)c1ccc(F)cc1F` (stereo unspecified), 1.08%; for `Cc1ccc(S(=O)(=O)N(CC(=O)NCCSC2CCCCC2)c2ccccc2F)cc1`, -3.31%.
The value for `O=S(=O)(c1ccc(Cl)cc1)c1nc(-c2ccco2)oc1N1CCCCC1` was 3.16%; that for `COc1cccc(/C=C/c2ccc3ccccc3n2)c1OC(C)=O` was 28.2% (active).
Regarding `CSCCC(NS(=O)(=O)c1ccc2c(c1)oc(=O)n2C)C(=O)NC1CCCc2ccccc21` (stereo unspecified), the max response is 7.75%.
In the case of `COc1ccc(OC)c(/C(C)=N\NC(=O)c2cc3cc(Cl)ccc3n2C)c1`, the max response is -5.13%.
For the compound `c1ccc(-c2cc(-c3nnc4sc(-c5ccccn5)nn34)[nH]n2)cc1`, the max response is 5.86%.
The value for `O=C(CNC(=O)c1ccccc1)NCC(=O)OCc1ccc(Cl)cc1` was -2.96%; that for `COc1ccccc1CC(=O)Nc1ccc([N+](=O)[O-])cc1OC` was -1.19%; that for `CCCCC(=O)Nc1nnc(S(=O)(=O)N(C)Cc2ccco2)s1` was 12%.
The value for `O=C(Nc1cccc(Cl)c1N1CCOCC1)c1ccc2c(c1)OCCO2` was 19.9%; that for `O=C(NCc1cccnc1)C(=O)Nc1nc(-c2ccccc2)cs1` was 39.9% (active).
As to `COc1ccccc1NC(=O)c1cc(N2C(=O)C3C4CCC(C4)C3C2=O)ccc1Cl` (stereo unspecified), the max response is 21.1%.
Turning to `CN(C)c1ccc(/C=N/NC(=O)c2ccc(Cn3cc(Br)cn3)o2)cc1`, the max response is 56.4% (active).
On to `CC(C)(C)c1ccc(/C=C/C(=O)NC2CCS(=O)(=O)C2)cc1` (stereo unspecified), for which the max response was 5.09%.
`O=C(Cc1c(Cl)cccc1Cl)NC1CC1`: the max response is -4.84%.
The value for `O=C(Nc1cccnc1)c1ccc(Cl)c([N+](=O)[O-])c1` was 11.1%.
The value for `COc1ccc(S(=O)(=O)N(CC(=O)N/N=C/c2ccccc2C(=O)O)c2ccccc2OC)cc1` was 1.7%; that for `CCOC(=O)c1sc(/N=C/C2=C(O)CC(C)(C)CC2=O)c(C(=O)OCC)c1C` was 65.5% (active); that for `COc1cccc(C(=O)Nc2nnc(S(=O)(=O)N3CCOCC3)s2)c1` was -4.33%.
In the case of `O=C(/C=C\c1ccc2c(c1)OCO2)NC1(C(=O)Nc2ccc3c(c2)OCCO3)CCCCC1`, the max response was -4.38%.
For `CCN1CCN(CCNC(=O)c2ccc3c(c2)NC(=O)/C(=C\c2ccc(OC)c(OC)c2)S3)CC1` the value was 1.31%.
For `Cc1ccc(-c2csc(NC(=O)c3cccs3)n2)cc1` the value was 60.5% (active); for `Cc1ccc(NC(=O)c2cccs2)cc1S(=O)(=O)N(C)C`, 17.7% (active).
